# Sampled rows, rich in hits. Any-hit rate of the full collection: about 3.2%.
# Vaccinia Venus = qHTS for Stage-Specific Inhibitors of Vaccinia Orthopoxvirus: Venus Reporter Primary qHTS; 330,000 compounds, 0.46% hits; AID 720580, 2013; Vaccinia virus Venus reporter expression, fluorescence; Potency, µM (series often up to 36.5 µM), for inactives: at the highest dose activity change, negative = inhibition, actives largely listed as inhibitors; calls by dose curve; tested in A549 cells; further: nearly all actives have a fitted effect of over 30% in size
# FMDV inh = High Throughput Screening for Foot and Mouth Disease Virus Antivirals | FMDV antiviral cell-based qHTS | Potency, µM (titrated, usually from 57.9 µM), without a hit: at the highest dose activity change, negative = inhibition, actives largely listed as inhibitors | 410,000 compounds, 1.2% hits; calls by dose curve; tested in HEK293T cells; further: read-out not given here; nearly all actives have a fitted effect of over 45% in size
# Lassa entry inh = qHTS for Inhibitors of binding or entry into cells for Lassa Virus. Potency, µM (highest dose often 37.9 µM), inactives show top-dose activity change, negative = inhibition, usual class: inhibitors. AID 540256, 2011. Lassa virus pseudotype entry inhibition, cell reporter. 300,000 compounds, 1.2% hits; calls by dose curve; tested in HEK293 cells; further: nearly all actives have a fitted effect of over 50% in size
# MARV entry inh = qHTS for inhibitors of binding or entry into cells for Marburg Virus; Marburg virus pseudotyped entry inhibition, cell reporter; Potency, µM (doses to about 37.8 µM), for the others: at the highest dose activity change, negative = inhibition, hits mostly inhibitors; AID 540276, 2011; 300,000 compounds, 1.8% hits; calls by dose curve; tested in HEK293 cells
# VACV mCherry inh = qHTS for Stage-Specific Inhibitors of Vaccinia Orthopoxvirus: mCherry Reporter Primary qHTS | AID 720579, 2013 | Vaccinia virus mCherry reporter infection, fluorescence | 310,000 compounds, 0.63% hits | Potency, µM (top dose mostly 36.5 µM), without a hit: at the top dose activity change, negative = inhibition, hits mostly inhibitors; calls by dose curve; tested in A549 cells; further: nearly all actives have a fitted effect of over 35% in size
# An asterisk follows results filed as active; i = inactive; ? = inconclusive; · = no result given; [ ] = remark or other dose. On the % scale 0 is the no-effect control and ±100 the full control effect; potency means the concentration at half of the fitted maximal effect.
SMILES,Vaccinia Venus,FMDV inh,Lassa entry inh,MARV entry inh,VACV mCherry inh
CC(C)CON=C1C[C@@H](O)[C@@H](O)[C@@H]2[C@H]3C(=O)N(C4CCCCC4)C(=O)[C@@H]3CC[C@@H]12,·,·,-26%[14.3 µM],-20%[14.2 µM],·
O=C(NCCc1ccc(Cl)cc1)c1ccc(CS(=O)(=O)Cc2ccc(Cl)cc2)o1,-14%,1%,12%[46.1 µM],·,-14%
C=C(C)C(=O)/C=C/c1ccc(Br)cc1,·,·,·,6%[14.2 µM],·
Cc1ccccc1-n1c(SCC(=O)c2cc(C)n(C)c2C)nnc1-c1ccncc1,·,35µM*,?,?,·
O=C1CCCC2=C1[C@H]1O[C@](c3ccsc3)(Cc3c1ccc1ccccc31)O2,·,·,·,-14%[14.2 µM],·
CC(=O)N1CCN(c2ccc(Nc3ncnc4c3oc3ccccc34)cc2)CC1,?,28µM*,?,?,-14%[1.46 µM]
COc1ccccc1N1CCN(C(=O)C(C)N(c2ccc(C)c(C)c2)S(C)(=O)=O)CC1 (stereo not given),-23%,35µM*,-18%,-28%,·
COc1ccc(CCNC(=O)c2ccc(CS(=O)(=O)c3ccc(C)cc3)o2)cc1OC,-8%,32µM*,?,?,i
COc1ccc(NC(=O)c2c(C)oc3ccc(O)c(CN4CCOCC4)c23)cc1,-4%,-20%,-12%[46.1 µM],?,-5%
COc1ccc(CCCc2nnc(SCC(=O)N/N=C\c3ccc(O)c(OC)c3)o2)cc1C,-30%,22µM*,?,?,·
O=C(OC(C(=O)N1CCOCC1)c1ccccc1)c1c2c(nc3ccccc13)CCCC2 (stereo not given),9%,·,·,·,38%
N#CC(C#N)=C1C=CC=CN1/C(=C\c1ccco1)C(=O)c1ccccc1,?,?,?,25µM*,?
Cc1nc(N2CCN(C(=O)c3ccco3)CC2)c2c3c(sc2n1)CC(C)CC3 (stereo not given),·,?,?,13µM*,·
COc1ccc(-c2cc(C)no2)cc1S(=O)(=O)N1CCOc2ccccc21,-7%,-13%,-19%[46.1 µM],·,-18%
O=C(c1nnsc1S(=O)(=O)c1ccc(Cl)cc1)N1CCOCC1,?,16µM*,?,?,?
CC(C)C(=O)Nc1ccc(NC(=O)c2ccccn2)cn1,-8%,-58%,?,11µM*,-9%
CC(C)c1ccc(CC(=O)N2CCC2(C)C(=O)NS(=O)(=O)c2cccc(C#N)c2)cc1 (stereo not given),0%,-13%,·,·,8%
CCn1c(-c2nonc2N)nc2ccncc21,·,·,-6%,·,·
Cc1nc(N2CCN(C(=O)c3ccco3)CC2)c2c3c(sc2n1)CCCC3,-22%,·,-56%,?,?
COc1ccc2c(c1)[C@@]1(OCCC=C[C@@H]1C)C(=O)N2CC=C(C)CCC=C(C)C,·,·,·,-10%[14.2 µM],·
CCCCCCCCCCC[N+](C)(C)CC/C=C1/c2ccccc2Sc2ccc(Cl)cc21,11µM*,?,·,·,?
Cc1ccc(S(=O)(=O)Nc2ccc(NC(=O)Nc3cccc(C(F)(F)F)c3)cc2)cc1,?,?,?,?,11µM*
COc1ccc(CCNc2ncnc3c2c(-c2ccccc2)cn3-c2cccc(Cl)c2)cc1OC,-11%,25µM*,?,·,-19%
CN1c2ccccc2C(C)(C)C12C=Cc1cc(O)ccc1O2 (stereo not given),63%,·,15µM*,?,i
Cc1ccc(OCCCCN2CCC(C)CC2)c(Br)c1,-15%,-10%,?,15µM*,i
SMILES,Vaccinia Venus,FMDV inh,Lassa entry inh,MARV entry inh,VACV mCherry inh
O=C1N=C(N2CCOCC2)S/C1=C/c1ccc(-c2ccc(F)cc2)o1,-20%,-16%,?,2.5µM*,i
O=C(CSc1nnc(CNC(=O)c2cccs2)o1)Nc1cccc(Cl)c1,-9%,2%,30%[46.1 µM],?,i
CC(=O)Nc1cc(C(=O)N2CC3(C)CC2CC(C)(C)C3)cc2ncn(CCc3ccccn3)c12 (stereo not given),-11%,21%,·,·,-15%
COc1cccc(N2CCN(C(=O)c3ccc4nc[nH]c4c3)CC2)c1,-3%,-13%,13%[46.1 µM],-2%[46.1 µM],-5%
COc1ccc(CCNC(=O)c2ccc(CS(=O)(=O)Cc3ccc(C)cc3)o2)cc1OC,-22%,-11%,·,·,i
COC(=O)C1=C(C(=O)OC)[C@@H]2N(C)c3ccccc3[C@@]23C[C@@H](C(=O)OC)N(C(=O)NC(C)(C)C)C3=N1,·,·,?,14%[14.2 µM],·
COc1ccc(NC(=O)c2ccc(-c3ccccc3)cc2)cc1S(=O)(=O)N1CCOCC1,-29%,3.5µM*,-3%,-8%[46.1 µM],?
CC1=C([N+](=O)[O-])C(c2cccc(Br)c2)C2=C(N1)c1ccccc1C2=O (stereo not given),·,?,?,1.3µM*,·
O=C(N/N=C1\C[C@@H](O)[C@@H](O)[C@@H]2[C@@H]3C(=O)N(C[C@@H]4CCCO4)C(=O)[C@@H]3CC[C@@H]12)OCc1ccccc1,·,·,·,-5%[14.2 µM],·
O=C(O)c1ccc(N/N=C/c2cc(Br)cs2)cc1,8%,-72%,?,5µM*,3%
O=C(Cn1ccc2ccccc2c1=O)NCC(=O)N1CCN(c2ccccc2F)CC1,-19%,21%,2%[46.1 µM],3%[46.1 µM],-13%
CCOC(=O)OC[C@H]1O[C@H](c2cc(C)cc(C)c2)C=C[C@@H]1OC(=O)OCC,·,·,·,2%[14.2 µM],·
O=C(c1ccc2c(c1)OCO2)C1CCCN(Cc2cc(F)ccc2-n2cccn2)C1 (stereo not given),6%,1%,-12%,?,10%
O=C(Nc1cccc(S(=O)(=O)N2CCCC2)c1)c1cc(-c2ccccn2)nc2ccccc12,1%,-27%,?,7.9µM*,i
Nc1ccc(-c2nc3ccc(-c4nc5ccccc5o4)cc3[nH]2)cc1,-5%,32%,-29%,7.1µM*,-10%
COc1ccc2ccccc2c1CN1CCc2nnc(C(NS(C)(=O)=O)C(C)C)n2CC1 (stereo not given),-11%,-19%,·,·,-7%
c1ccc2oc(C3=NNC(=NC4CC4)SC3)cc2c1,·,-54%,7.3µM*,1.8µM*,·
Cc1ccc2cccc(OCC(=O)Nc3cccc(S(=O)(=O)N4CCCC4)c3)c2n1,-28%,40µM*,?,?,-18%
CCOC(=O)N1C(=O)[C@@](c2ccc(Cl)cc2)(C(C)C)N1C(=O)OCC,13µM*,?,·,·,?
N#C/C(=C\c1ccc(Br)cc1)c1nc(-c2cc3cc(Br)ccc3oc2=O)cs1,10%,1%,-3%[46.1 µM],·,-4%
CC(=O)[C@@]1(O)[C@H](C)CC2C3CC=C4CC(OP(=O)(O)O)CC[C@]4(C)C3CC[C@@]21C (stereo not given in full),·,-5%,·,-2%,·
O=C1N(Cc2cccc(Cl)c2)C[C@@H]2C[C@@H](c3cccn3-c3cccnc3)N3CCC[C@@]123,-11%,?,?,13µM*,-13%
CCN(CC)CCCN(C(=O)c1ccco1)c1nc(-c2ccc(Cl)cc2)cs1,-21%,-2%,?,?,-22%
CCOC(=O)c1cccc(C2=CC(=O)C[C@H](c3ccc(OC)c(OC)c3)C2)c1,-20%,40µM*,·,·,-13%

# Source: PubChem (National Center for Advancing Translational Sciences (NCATS))
